Test results: PubChem BioAssay (Tox21)
Records with an inconclusive call do not appear. Activity calls are given as the source filed them. Unless noted, calls come from the whole dose curve; as a rule, active = well fitted curve in the direction sought with a large enough effect in the repeat runs; inconclusive = weak or mixed curves; inactive = no such curve, though single readings can be large; an effect the other way counts as inactive or inconclusive.

Columns and labels:
[1] = qHTS assay to identify small molecule antagonists of the estrogen related receptor (ERR) signaling pathway from Tox21 library - cell viability counter screen (AID 1224834); note: nearly all actives have a fitted effect of over 30% in size
Summary of the method: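 CellTiter-Fluor fluorescence, read after 30 min at 37 C, measures viability of ERR cells. Cells plated at 2,000/well and incubated 6 h before pin-tool compound addition, then exposed 17.5 hours at 37 C.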

[2] = target: Luciferin 4-monooxygenase (Photinus pyralis) (UniProt P08659); assay: qHTS assay to identify small molecule inhibitors of firefly luciferase (AID 1224835); note: nearly all actives have a fitted effect of over 25% in size; note: potency is the fitted concentration of half-maximal effect; for activity change, negative = inhibition: series mostly up to about 120 µM
Summary of the method: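 Quantitative HTS format; KM concentrations of both substrates. Purified P. pyralis FLuc activity quantified from luminescence images.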

[3] = qHTS assay to identify small molecule agonists of the constitutive androstane receptor (CAR) signaling pathway - cell viability counter screen (AID 1224836); note: series mostly up to about 92 µM; nearly all actives have a fitted effect of over 45% in size
Summary of the method: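 23 h treatment, 37 C, 5% CO2. Cell line: HepG2 stably expressing hCAR with a CYP2B6-2.2kb construct. Co-treatment: PK11195, 0.75 uM final. Read-out: CellTiter-Fluor fluorescence intensity.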

[4] = qHTS assay to identify small molecule antagonists of the constitutive androstane receptor (CAR) signaling pathway - cell viability counter screen (AID 1224837); note: series mostly up to about 92 µM; nearly all actives have a fitted effect of over 45% in size
Summary of the method: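 Cytotoxicity counter-screen: CellTiter-Fluor fluorescence after 23 h compound exposure (15-point qHTS) in double-stable HepG2-CYP2B6-hCAR cells, with 50 nM CITCO added.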

[5] = target: Nuclear receptor subfamily 1 group I member 3 (Homo sapiens) (UniProt Q14994); assay: qHTS assay to identify small molecule agonists of the constitutive androstane receptor (CAR) signaling pathway (AID 1224839);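 note: HepG2 cells stably carrying human CAR and a CYP2B6 luciferase reporter; series mostly up to about 92 µM; nearly all actives have a fitted effect of over 15% in size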
Summary of the method: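 Compounds tested at 15 concentrations on HepG2 cells stably harbouring hCAR and CYP2B6-2.2kb reporter constructs, co-treated with PK11195 (0.75 uM final), 24 h at 37 C; luminescent reporter signal quantified.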

[6] = qHTS assay to identify small molecule antagonists of the estrogen related receptor signaling pathway with the pleiotropic PPARgamma coactivator (PGC) from Tox21 10K library - cell viability counter screen (AID 1224840; active = well fitted cell-killing curve with a large enough effect in the repeat runs, not every such curve was filed as active; note: nearly all actives have a fitted effect of over 40% in size)
Summary of the method: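 Counter-screen for cytotoxicity: after 17.5 h compound exposure at 37 C, CellTiter-Fluor reagent added to PGC/ERR cells for 30 min and fluorescence read. Cells were seeded at 2,000 per well 6 h before dosing.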

[7] = qHTS assay to identify small molecule agonists of the estrogen related receptor signaling pathway with the pleiotropic PPARgamma coactivator (PGC) from Tox21 10K library (AID 1224842); note: nearly all actives have a fitted effect of over 15% in size
Summary of the method: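 PGC/ERR reporter cells (NTP line) were seeded 2,000 per well, rested 6 h at 37 C/5% CO2, then pin-dosed with compounds in DMSO for 18 h at 37 C; luciferase read by One-Glo luminescence after 30 min at room temperature.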

[8] = target: Thyrotropin receptor (Homo sapiens) (UniProt P16473); assay: qHTS assay to identify small molecule agonists of the thyroid stimulating hormone receptor (TSHR) signaling pathway (AID 1224843; calls by dose curve; note: nearly all actives have a fitted effect of over 45% in size; note: potency is the fitted concentration of half-maximal effect)
Summary of the method: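 Compounds are titrated over 15 concentrations, in triplicate, onto TSHR-HEK293 cells seeded at 800/well. Plates sit 30 min at room temperature before cAMP-d2 and anti-cAMP cryptate are added; signal is read after a further hour.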

[9] = target: Nuclear receptor subfamily 1 group I member 3 (Homo sapiens) (UniProt Q14994); assay: qHTS assay to identify small molecule antagonists of the constitutive androstane receptor (CAR) signaling pathway (AID 1224838);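 note: HepG2 cells stably expressing hCAR with CYP2B6 luciferase reporter stimulated by CITCO; nearly all actives have a fitted effect of over 40% in size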
Summary of the method: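 Antagonism measured as luciferase signal (ONE-Glo, 30 min, room temperature) in CAR-stimulated cells: HepG2-CYP2B6-hCAR double-stable line exposed 24 hr at 37 C to compound in a 15-point series plus 50 nM CITCO.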

[10] = qHTS assay to identify small molecule antagonists of the estrogen related receptor signaling pathway with the pleiotropic PPARgamma coactivator (PGC) from Tox21 10K library (AID 1224841; call rule not given here; note: series mostly up to about 92 µM; actives are mostly falling curves and most rising ones were filed inactive; nearly all actives have a fitted effect of over 50% in size)
Summary of the method: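 Luminescence (One-Glo, 30 min at room temperature) after 18 h compound treatment at 37 C of PGC/ERR reporter cells plated at 2,000 cells/well and settled 6 h beforehand.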
% is set by controls: 0 for no effect and ±100 for the full control effect.

Sequence of Thyrotropin receptor (Homo sapiens) (P16473 whole entry, looked up): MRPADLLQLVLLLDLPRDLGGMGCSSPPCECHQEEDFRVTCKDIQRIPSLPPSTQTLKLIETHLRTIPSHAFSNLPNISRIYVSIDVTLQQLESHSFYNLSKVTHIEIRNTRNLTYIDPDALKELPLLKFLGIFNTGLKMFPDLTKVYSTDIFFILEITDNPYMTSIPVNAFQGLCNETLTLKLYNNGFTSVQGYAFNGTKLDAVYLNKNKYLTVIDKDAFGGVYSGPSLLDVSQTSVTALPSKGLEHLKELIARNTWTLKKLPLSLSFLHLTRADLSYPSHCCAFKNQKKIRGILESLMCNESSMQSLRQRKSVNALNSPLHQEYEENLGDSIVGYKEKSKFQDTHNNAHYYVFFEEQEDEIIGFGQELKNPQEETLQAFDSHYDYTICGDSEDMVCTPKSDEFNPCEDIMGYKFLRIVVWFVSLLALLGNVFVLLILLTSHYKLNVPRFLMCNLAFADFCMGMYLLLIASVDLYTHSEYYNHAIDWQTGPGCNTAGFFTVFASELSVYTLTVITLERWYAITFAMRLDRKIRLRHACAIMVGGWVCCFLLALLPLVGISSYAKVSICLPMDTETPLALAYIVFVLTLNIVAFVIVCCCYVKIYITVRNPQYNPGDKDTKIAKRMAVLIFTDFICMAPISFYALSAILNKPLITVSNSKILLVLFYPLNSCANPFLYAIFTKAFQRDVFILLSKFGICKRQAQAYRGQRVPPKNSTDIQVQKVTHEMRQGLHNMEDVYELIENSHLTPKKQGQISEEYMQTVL
Sequence of Luciferin 4-monooxygenase (Photinus pyralis) (P08659 whole entry, looked up): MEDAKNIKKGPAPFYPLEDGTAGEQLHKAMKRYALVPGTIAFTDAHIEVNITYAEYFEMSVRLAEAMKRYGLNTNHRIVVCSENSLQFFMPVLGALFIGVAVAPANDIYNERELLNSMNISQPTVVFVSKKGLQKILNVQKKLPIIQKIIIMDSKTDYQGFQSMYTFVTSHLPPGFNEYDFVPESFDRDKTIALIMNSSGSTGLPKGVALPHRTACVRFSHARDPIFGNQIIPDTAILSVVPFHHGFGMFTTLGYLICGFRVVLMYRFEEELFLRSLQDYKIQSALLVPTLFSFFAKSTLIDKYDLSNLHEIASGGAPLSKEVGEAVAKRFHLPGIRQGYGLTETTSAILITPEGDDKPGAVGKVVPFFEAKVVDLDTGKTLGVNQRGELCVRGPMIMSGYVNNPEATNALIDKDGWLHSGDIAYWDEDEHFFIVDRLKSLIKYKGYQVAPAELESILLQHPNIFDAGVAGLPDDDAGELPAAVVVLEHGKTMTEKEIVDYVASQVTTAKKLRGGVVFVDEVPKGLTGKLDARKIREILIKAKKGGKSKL
Sequence of Nuclear receptor subfamily 1 group I member 3 (Homo sapiens) (Q14994 whole entry, looked up): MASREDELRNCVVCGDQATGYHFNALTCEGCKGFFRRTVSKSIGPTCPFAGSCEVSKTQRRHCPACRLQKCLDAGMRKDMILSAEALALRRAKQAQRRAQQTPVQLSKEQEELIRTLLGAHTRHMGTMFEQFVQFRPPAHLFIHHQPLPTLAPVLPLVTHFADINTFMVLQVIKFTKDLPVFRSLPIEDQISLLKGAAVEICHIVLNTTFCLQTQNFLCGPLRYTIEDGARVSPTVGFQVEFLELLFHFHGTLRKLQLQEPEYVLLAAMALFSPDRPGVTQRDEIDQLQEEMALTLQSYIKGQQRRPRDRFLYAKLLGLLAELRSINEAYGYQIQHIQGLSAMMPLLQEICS

COc1cc(C)nc(-n2nc(C)cc2OC)n1
inactive: Potency [1] | Potency [2] | outcome [3] | outcome [4] | Potency [5] | outcome [6] | Potency [7] | Potency [8]

CCCCN(CCC(=O)OCC)C(C)=O
inactive: Potency [1] | Potency [2] | outcome [3] | outcome [4] | Potency [9] | Potency [5] | outcome [6] | Potency [8]

CN(C)CCN(C)CCN(C)C
inactive: Potency [1] | Potency [2] | outcome [3] | outcome [4] | Potency [9] | Potency [5] | outcome [6] | Potency [8]

CNCC(O)c1ccc(O)c(O)c1 (stereo not drawn)
active: Potency [8] 2.98 µM
inactive: Potency [1] | Potency [2] | outcome [3] | outcome [4] | Potency [5] | outcome [6]

O=[N+]([O-])c1cncn1CCN1CCOCC1
inactive: Potency [1] | Potency [2] | outcome [3] | outcome [4] | Potency [5] | outcome [6] | Potency [8]

CC(C)C[C@@H](N)C(=O)O
inactive: viability change, negative = cytotoxic [1] 1.15% [at 19 µM] | activity change, negative = inhibition [2] -3.09% [at 23.6 µM] | viability change, negative = cytotoxic [3] 3.64% [at 19 µM] | activity change, negative = cytotoxicity [4] 0.137% [at 19 µM] | activity, negative = inhibition [9] 4.78% [at 19 µM] | viability change, negative = cytotoxic [6] -8.03% [at 19 µM] | activity, negative = inhibition [10] 0.755% [at 19 µM] | activation [7] -0.0839% [at 19 µM] | activation [8] -1.78% [at 19 µM]

C[C@@H]1C[C@H]2[C@@H]3C[C@H](F)C4=CC(=O)C(Cl)=C[C@]4(C)[C@@]3(F)[C@@H](O)C[C@]2(C)[C@@]1(O)C(=O)CO
inactive: Potency [1] | Potency [2] | outcome [3] | outcome [4] | Potency [9] | Potency [5] | outcome [6] | Potency [8]

CNC(=O)Nc1ccc(Cl)c(Cl)c1
active: Potency [2] 56.4 µM
inactive: Potency [1] | outcome [3] | outcome [4] | Potency [9] | outcome [6] | Potency [8]

CC(C)(C)C(=O)c1ccccc1
inactive: Potency [1] | Potency [2] | outcome [3] | outcome [4] | Potency [5] | outcome [6] | Potency [8]

CC(C)=CCC/C(C)=C/C#N
inactive: Potency [1] | Potency [2] | outcome [3] | outcome [4] | Potency [5] | outcome [6] | Potency [8]

O=C(O)Cc1csc(-c2ccc(Cl)cc2)n1
inactive: Potency [1] | Potency [2] | outcome [3] | outcome [4] | Potency [5] | outcome [6] | Potency [8]

O=C(c1ccccc1)C1(O)CCCCC1
inactive: Potency [1] | Potency [2] | outcome [3] | Potency [9] | Potency [5] | outcome [6] | Potency [8]

Cc1coc2ccccc2c1=O
inactive: Potency [1] | Potency [2] | outcome [3] | outcome [4] | outcome [6] | Potency [8]

NCCCC(N)(C(=O)O)C(F)F (stereo not drawn)
inactive: Potency [1] | Potency [2] | outcome [3] | outcome [4] | outcome [6] | Potency [8]

Cc1ccccc1N=C(N)N=C(N)N
inactive: Potency [1] | Potency [2] | outcome [3] | outcome [4] | outcome [6] | Potency [8]
